# Experimental data: PubChem BioAssay (NCI)
# About 79,000 compounds went through this panel and 15% of them were active in at least one assay; those are over-represented in the sample as a whole. Unmarked numbers belong to inactive results. Calls of active or inactive are those of the source. No stated cut-off is given here; in the data, active means growth inhibition above about 70%; inactive means the rest.
# Assays:
# [1] = NCI Yeast Anticancer Drug Screen. Data for the rad50 strain (AID 155);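 further: 0% = growth of vehicle-only cultures of the same strain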; details: S. cerevisiae rad50 strain growth inhibition, stronger effect = higher value
# Method in brief: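 DNA repair mutant yeast, compound exposure, growth read-out; inhibition is taken relative to vehicle.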
# [2] = NCI Yeast Anticancer Drug Screen. Data for the mec2-1 strain (AID 157); details: S. cerevisiae mec2-1 strain, stronger effect = higher value
# Method in brief: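 Cells of the genetically defined mec2-1 yeast strain are incubated with test compound. Inhibition of growth is calculated against vehicle-treated controls.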
# [3] = NCI Yeast Anticancer Drug Screen. Data for the sgs1 mgt1 strain (AID 161);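 further: 0% = growth of cultures given vehicle only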; details: S. cerevisiae sgs1 mgt1 strain, stronger effect = higher value
# Method in brief: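 Mutant yeast exposed to compound; growth scored against vehicle-only wells.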
# [4] = NCI Yeast Anticancer Drug Screen. Data for the cln2 rad14 strain (AID 165);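 further: 0% = growth equal to vehicle treated cultures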; details: S. cerevisiae cln2 rad14 strain, stronger effect = higher value
# Method in brief: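 The screen exposed genetically defined yeast (cln2 rad14) to test compounds and scored growth inhibition relative to vehicle-treated controls.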
# [5] = NCI Yeast Anticancer Drug Screen. Data for the bub3 strain (AID 167); details: S. cerevisiae bub3 mutant strain, stronger effect = higher value
# Method in brief: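 In this screen, a yeast mutant lacking normal mitotic checkpoint function is challenged with compound. Relative growth versus vehicle gives the inhibition value.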
# [6] = NCI Yeast Anticancer Drug Screen. Data for the mlh1 rad18 strain (AID 175); details: S. cerevisiae mlh1 rad18 strain growth inhibition, stronger effect = higher value
# Method in brief: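 Compound-treated yeast growth, normalised to vehicle controls. Strain bears defined DNA repair mutations.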
# [7] = at 5.0 µM (retest, dose inferred, filed as 0.5)
# [8] = at 50.0 µM (retest, dose inferred, filed as 5.0)
Compound,"growth inhibition [1, 7]","growth inhibition [1, 8]",growth inhibition ([1]; at 50.0 µM),"growth inhibition [2, 7]","growth inhibition [2, 8]",growth inhibition ([2]; at 50.0 µM),"growth inhibition [3, 7]","growth inhibition [3, 8]",growth inhibition ([3]; at 50.0 µM),"growth inhibition [4, 7]","growth inhibition [4, 8]",growth inhibition ([4]; at 50.0 µM),"growth inhibition [5, 7]","growth inhibition [5, 8]",growth inhibition ([5]; at 50.0 µM),"growth inhibition [6, 7]","growth inhibition [6, 8]",growth inhibition ([6]; at 50.0 µM)
O=C(O)c1cccc(N=Nc2c(S(=O)(=O)O)ccc3c2C(=O)c2ccccc2C3=O)c1O,17%,38%,30.4%,8%,17%,36.8%,8%,38%,-2.5%,-21%,17%,71.1% (active),-11%,25%,-15.2%,29%,28%,85.6% (active)
NC(=O)C12OC3CC(CC(C3)O1)O2,-25%,-10%,5.95%,-8%,-17%,11.4%,-9%,12%,11.3%,-1%,3%,71.2% (active),2%,5%,2.75%,9%,-22%,11.2%
COC(=O)CC1(O)c2cc(OC)c3cccc(OC)c3c2CCC1(C)C(=O)OC (stereo not given),88% (active),97% (active),92.9% (active),91% (active),99% (active),88.8% (active),85% (active),99% (active),95.2% (active),80% (active),97% (active),96% (active),83% (active),98% (active),88.5% (active),92% (active),98% (active),94.8% (active)
O=C(Nc1ccc(Cl)cc1)Nc1nnc2nc(C(C(=O)c3ccc(F)cc3)c3nc4nnc(NC(=O)Nc5ccc(Cl)cc5)n4[nH]c3=O)c(=O)[nH]n12,-11%,32%,99.5% (active),-19%,56%,99.5% (active),4%,33%,99.5% (active),-38%,36%,99.2% (active),-26%,48%,99% (active),-10%,64%,99.5% (active)
CC(=O)/C(=C\c1cccs1)C(=O)CCN(C)C,11%,25%,9.05%,15%,28%,17.2%,10%,29%,34%,20%,27%,19.5%,4%,23%,-2.2%,22%,30%,50.1%
CC(CCOP(=O)(O)OCCC(C)CC(C)(C)C)CC(C)(C)C (stereo not given),-3%,20%,11.8%,-9%,13%,62.6%,-4%,52%,35.4%,-2%,45%,51%,-19%,10%,71.4% (active),3%,19%,47.8%
N#CCc1nc(Cl)cc(Cl)n1,2%,29%,31.9%,12%,59%,81.6% (active),2%,24%,19.8%,4%,12%,9.7%,-4%,2%,5.05%,3%,27%,15.9%
NC(=S)Nc1c(Br)cc(Br)cc1Br,-1%,91% (active),62.5%,1%,90% (active),33.5%,-1%,84% (active),34.8%,3%,88% (active),23.1%,-6%,80% (active),74% (active),2%,88% (active),47%
C=CS(=O)(=O)c1ccc2ccccc2c1,-100%,97% (active),99.5% (active),-22%,98% (active),99.4% (active),-20%,98% (active),99.2% (active),-34%,97% (active),98.7% (active),-35%,97% (active),98.8% (active),-93%,97% (active),99% (active)
N/N=C(/N)SCCCCCCCCCCS/C(N)=N/N,-6%,5%,21.4%,-4%,78% (active),48.5%,-35%,76% (active),82.3% (active),-10%,-28%,51.9%,-6%,7%,15.2%,-8%,39%,79.8% (active)
